From PubChem
NPC1 prom act: activates the NPC1 promoter. Huh7 NPC1 promoter luciferase reporter, 24 h. Potency, µM (highest dose often 9.22 µM), for the others: at the highest dose activation, actives largely listed as activators. 320,000 tested, 2.4% active; note: % of control where 0% means no effect; nearly all actives have a fitted effect of over 60% in size
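Huh7 reporter cells (NPC1 promoter driving luciferase) are dosed with compound for 24 h at 37 °C, 5% CO2; luciferase detection reagent is then added and luminescence measured after 10 min at ambient temperature.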
Rab9 prom act: Rab9 promoter activation; Huh7 Rab9 promoter-luciferase reporter, luminescence, 24 h; Potency, µM (highest dose often 9.22 µM), for inactives: at the top dose activation, negative = inhibition, hits mostly activators; 320,000 tested, 2.8% active; AID 485297; note: % of control where 0% means no effect; nearly all actives have a fitted effect of over 60% in size
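Stable Rab9-luc Huh7, 1500 cells/well, 2 h settle; cmpd in DMSO, 24 h, 37 °C/5% CO2; luciferase reagent 10 min RT; luminescence.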
ELG1 genotox: induces genotoxicity in HEK293T cells with luciferase-tagged ELG1 | HEK293T ELG1-luciferase reporter, luminescence, 16 h | Potency, µM (titrated, usually from 46 µM), without a hit: top-dose activity change, positive = activation, most hits filed as activators | 330,000 tested, 1.3% active | AID 504466; note: % of control where 0% means no effect; nearly all actives have a fitted effect of over 60% in size
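After overnight (16 hr) compound treatment at 37 °C, ELG1-luciferase HEK293T cells were lysed with ONE-Glo; luminescence quantified 30 min later at room temperature.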
SMN2 splice enh: SMN2 splice variant enhancement; 210,000 tested, 2.8% active; HEK293 SMN2-luciferase splicing reporter, luminescence, 30-36 h; Potency, µM (highest dose often 46.1 µM), inactives show at the highest dose activity change, positive = activation, actives largely listed as activators; note: % of control where 0% means no effect; nearly all actives have a fitted effect of over 55% in size
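qHTS luciferase splicing reporter: luminescence rises when SMN2 exon 7 is included in transfected HEK293 cells. Compound exposure lasted 30-36 h at 37C, with 4.5 mM final sodium butyrate as control, followed by a ONE-Glo read.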
FLuc counter: counter-screen for miR-21 project: firefly luciferase inhibitors or activators. P08659. Potency, µM (highest dose often 57.5 µM), inactives show at the highest dose activity change, negative = inhibition, most hits filed as inhibitors. 360,000 tested, 6.9% active. purified FLuc, Km substrates, luminescence inhibition;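 note: plate controls were vehicle for no effect and reference inhibitor for full effect; nearly all actives have a fitted effect of over 55% in size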
Target sequence (P08659 whole entry, looked up): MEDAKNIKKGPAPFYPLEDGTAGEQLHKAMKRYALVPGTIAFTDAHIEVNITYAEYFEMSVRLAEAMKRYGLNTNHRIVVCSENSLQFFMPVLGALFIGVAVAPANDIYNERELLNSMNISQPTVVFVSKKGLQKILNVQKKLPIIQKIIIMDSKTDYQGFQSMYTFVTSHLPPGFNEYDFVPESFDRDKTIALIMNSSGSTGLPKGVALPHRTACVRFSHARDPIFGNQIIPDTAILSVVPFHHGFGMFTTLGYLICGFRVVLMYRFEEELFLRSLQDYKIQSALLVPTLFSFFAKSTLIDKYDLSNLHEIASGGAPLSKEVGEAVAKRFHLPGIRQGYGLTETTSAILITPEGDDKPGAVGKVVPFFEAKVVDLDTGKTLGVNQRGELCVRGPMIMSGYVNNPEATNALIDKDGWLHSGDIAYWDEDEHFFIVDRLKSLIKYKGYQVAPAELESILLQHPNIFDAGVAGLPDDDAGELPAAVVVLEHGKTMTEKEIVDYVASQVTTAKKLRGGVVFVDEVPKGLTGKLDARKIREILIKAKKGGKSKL
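Purified P. pyralis luciferase (10nM final) with 10uM D-luciferin and 10uM ATP (Km levels) in 50mM Tris acetate pH 7.5, 10mM Mg acetate, 0.01% Tween-20, 0.05% BSA; qHTS 6-point titration, ~60 µM downward; luminescence read.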
ELG1 DNA repair: ELG1-dependent DNA repair inhibition; Potency, µM (titrated, usually from 46.1 µM), without a hit: at the top dose activity change, negative = inhibition, hits mostly inhibitors; HEK293T ELG1-luciferase reporter, luminescence, 16 h; DNA damage induced by 5-fluorouridine; 330,000 tested, 2.3% active; note: % is set by controls: 0 for no effect and ±100 for the full control effect; nearly all actives have a fitted effect of over 55% in size
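Reporter activity after DNA damage by 5-fluorouridine is monitored. Compound-treated cells incubate 16 hr at 37 °C, then ONE-Glo is added for 30 min before luminescence reading.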
* hit, by the source's call; ? = inconclusive; . = no result shown; [ ] = another dose, or the depositor's remark. Rows were chosen to be rich in hits. Some 9.2% of all compounds tested hit in one or more screens of this group. Calls come from the whole dose curve; as a rule, active = well fitted curve in the direction sought with a large enough effect; inconclusive = small, poorly fitted or top-dose-only effect, or another doubt; inactive = no such curve, though single readings can be large; an effect the other way counts as inactive or inconclusive. Potency is the fitted concentration of half-maximal effect.

SMILES | NPC1 prom act | Rab9 prom act | ELG1 genotox | SMN2 splice enh | FLuc counter | ELG1 DNA repair
CNc1oc(/C=C/c2cccc(OC)c2)nc1C#N | 3% | 0% | 21µM* | . | 15µM* | ?
COc1ccc(CCNC(=O)C(=O)NCC2OCCN2S(=O)(=O)c2ccc(C)cc2)cc1 (stereo not drawn) | -5% | -4% | -5% | . | 2% | -16%
Cc1ccc2nc(-c3ccc(NC(=O)CSc4ccccc4)cc3)[nH]c2c1 | 1.6µM* | 2.5µM* | ? | 3.5µM* | ? | ?
O=C(CC1C(=O)NCCN1Cc1ccccc1C(F)(F)F)NC1CCCCCC1 (stereo not drawn) | -2% | -1% | 1% | . | 0% | ?
Cc1ccccc1CN1C(=O)c2ccccc2Sc2ccc(C(=O)NCCc3ccccc3)cc21 | . | . | . | . | -4% | .
COc1ccc(S(=O)(=O)Nc2ccc3c(c2)C(=O)N([C@H](C)CO)C[C@H](C)[C@@H](CN(C)S(=O)(=O)c2c(C)noc2C)O3)cc1 | . | . | 0% | . | . | ?
N#Cc1ccc(OCC(=O)Nc2nc(-c3cccnc3)cs2)cc1 | -4% | -5% | 1% | . | -12% | 13%
O=c1cnc2cnc(Oc3cccc(Cl)c3)nc2n1Cc1ccc(F)cc1 | . | . | . | -22% | . | .
COc1ccc(/C(N)=N/OC(=O)c2cccs2)cc1 | 1.4µM* | 1.3µM* | 8.2µM* | . | 1.9µM* | ?
CCCN(C(=O)Cc1csc(-c2ccccc2)n1)C1CCS(=O)(=O)C1 (stereo not drawn) | 1% | -3% | 2% | . | 2% | 8%
Cc1ccccc1N=C/C=C1/C=C(c2ccccc2)OC(C)(C)O1 | -2% | -3% | -7% | -4% | -11% | 13µM*
Cc1ccccc1NC(=O)/C(C#N)=C\c1cc(C)n(-c2ccc(C(=O)O)cc2)c1C | -3% | -1% | 0% | . | -14% | 15%
O=C(CSc1nnc(Cn2nnc3ccccc32)o1)N(Cc1ccc(F)cc1)c1ccccc1 | -24% | -19% | -4% | . | 7% | -1%
Fc1ccc(C2=CC(c3ccco3)n3ncnc3N2)cc1 (stereo not drawn) | -6% | 2% | 1% | 8% | 2% | 14%
c1ccc(CSc2nnc(Cc3ccccn3)o2)cc1 | ? | ? | 2% | -1% | ? | ?
Cc1cccc(-n2c(SCC(=O)N3CC(=O)Nc4ccccc43)nc3ccccc3c2=O)c1 | -5% | -8% | -5% | 1% | -1% | ?
O=C(O)c1ccc2c(c1)OCCOCCOCCOCCOCCO2 | -6% | 1% | -2% | . | 0% | 14%
c1ccc(-c2ncc(-c3ccn[nH]3)s2)cc1 | 1.4µM* | 0.56µM* | ? | 2.8µM* | 3.4µM* | ?
O=C(/C=C/c1cccc([N+](=O)[O-])c1)N1CCN(c2ccccn2)CC1 | -6% | 0% | ? | . | -1% | -22%
COc1cccc2sc(N(C)c3ccccc3)nc12 | 1.3µM* | 0.5µM* | 1.6µM* | 8.9µM* | 0.85µM* | ?
CCOC(=O)c1c(NC(=O)COc2ccc(Br)cc2)sc2c1CCCC2 | . | . | . | . | 0% | .
C#CC(C)(C)NC(=O)c1ccc(-c2ccccc2F)cc1 | ? | ? | ? | . | 19µM* | ?
O=S(=O)(NCc1nnc2ccccn12)c1ccc(F)cc1 | -4% | 2% | -3% | . | 5% | -3%
O=C(c1cc(-c2ccc(Br)cc2)on1)N1CCCCCC1 | 0.71µM* | 0.63µM* | 16µM* | . | 1.3µM* | ?
O=C(c1ccco1)N1CCN(c2ccc(Cl)cc2)CC1 | ? | ? | ? | 11µM* | 17µM* | ?
SMILES | NPC1 prom act | Rab9 prom act | ELG1 genotox | SMN2 splice enh | FLuc counter | ELG1 DNA repair
O=C(CCN1N=C(c2ccccc2)CCC1=O)NCC1CCCO1 (stereo not drawn) | 1% | 9% | 1% | . | 3% | 6%
CN(C)C(=O)c1c(NC(=O)c2ccccc2)sc2c1CCC2 | 8% | -1% | 2% | . | -4% | -1%
COc1cccc(CNc2ncnc3c2nnn3C)c1 | . | . | . | . | -6% | .
COc1ccc2nc(NC(=O)c3ccc(F)cc3)sc2c1 | 2.5µM* | 1.4µM* | ? | . | 0.85µM* | ?
CCCC1CCC(C(=O)Nn2c(C)nc3ccccc3c2=O)CC1 (stereo not drawn) | 0% | 2% | -1% | -21% | 0% | ?
COc1ccc(CNC(=O)/C=C/c2cc([N+](=O)[O-])ccc2OC(F)F)cc1 | -2% | 1% | -1% | -6% | 3% | -24%
O=C(O)/C(=C1/OC(=O)c2ccccc21)c1ccccc1 | 2% | 5% | -5% | -10% | -1% | 10%
O=C(O)Cc1sc(Nc2ccc(F)cc2)nc1-c1cccs1 | 26% | ? | 29% | . | 17µM* | ?
Cc1noc(/C=C/c2cccs2)c1S(=O)(=O)N1CCC(C(=O)NCc2ccccc2Cl)CC1 | . | . | . | -6% | 0% | .
CCOC(=O)c1sc(NC(=O)C2CCC2)cc1C | ? | ? | ? | 16µM* | 12µM* | ?
Cc1ccc(C(=O)OCC(=O)c2ccc(CC(=O)N3CCOCC3)s2)c(C)c1 | 1% | -1% | 1% | . | 17µM* | 22%
CCOC(=O)C1CCN(C(=O)Cn2c(=O)oc3cc(S(=O)(=O)N4CCC(C)CC4)ccc32)CC1 | . | . | . | -6% | -4% | .
COc1ccc(-n2ncc(C(=O)NCc3ccc4c(c3)OCO4)c2C2CCN(C(=O)OC(C)(C)C)CC2)cc1 | . | . | . | . | -7% | .
O=C(O)c1cccc(SSc2cccc(C(=O)O)c2)c1 | . | . | . | 21%[9.22 µM] | . | .
Cc1ccc(C2=Nc3ccc(Br)cc3C(c3ccncc3)=NN2)cc1 | -3% | 27% | 3% | -99% | 27µM* | ?
Cc1cccc(-n2nnc(C(=O)N3CCc4ccccc4C3)c2N)c1 | 23% | 25% | 2% | -13% | 15µM* | ?
O=C(NC1CCc2ccccc21)C1CCN(S(=O)(=O)c2ccc(Cl)cc2)CC1 (stereo not drawn) | -1% | 1% | -3% | -12% | 12% | -13%
O=C(Nc1nc2ccc(Cl)cc2s1)c1ccco1 | 0.63µM* | 1.3µM* | ? | 3.2µM* | 1.7µM* | ?
O=C(c1ccc2c(c1)OCCCO2)c1cccs1 | 1.1µM* | 2.2µM* | ? | 13µM* | 6.7µM* | ?
Cc1nc(-c2nc(-c3c(C(=O)NN)noc3C)cs2)cs1 | 24% | ? | 0% | ? | 17µM* | ?
CCOc1ccccc1NC(=O)Nc1nnc(N2CCCCCC2)s1 | . | . | . | . | 15µM* | .
